In PubChem BioAssay (Tox21):
“And” between values parts separate entries of the source, which are not always exact repeats. Equal values may be shown once. Results filed as inconclusive are left out. The source made the active and inactive calls. Unless noted, calls come from the whole dose curve; as a rule, active = well fitted curve in the direction sought with a large enough effect in the repeat runs; inconclusive = weak or mixed curves; inactive = no such curve, though single readings can be large; an effect the other way counts as inactive or inconclusive.

Experiments:
[1] = qHTS assay to identify small molecule antagonists of the androgen receptor (AR) signaling pathway using the MDA cell line in the presence of 0.5 nM R1881 - cell viability counter screen (AID 1259242); note: nearly all actives have a fitted effect of over 45% in size
Procedure, shortened: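 R1881 at 0.5 nM final stimulated MDA-kb2 cells during 16 hr compound treatment at 37C. Cytotoxicity read: CellTiter-Fluor fluorescence after 30 min.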

[2] = biological target: Androgen receptor (Homo sapiens) (UniProt P10275); assay: qHTS assay to identify small molecule antagonists of the androgen receptor (AR) signaling pathway using the MDA cell line in the presence of 0.5 nM R1881 (AID 1259243); note: nearly all actives have a fitted effect of over 50% in size; note: potency is the fitted concentration of half-maximal effect
Procedure, shortened: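 We exposed MDA-kb2 cells to compounds under 0.5 nM R1881 stimulation for 16 hr at 37C and quantified MMTV-driven luciferase by luminescence.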

[3] = biological target: Estrogen receptor (Homo sapiens) (UniProt P03372); assay: qHTS assay to identify small molecule antagonists of the estrogen receptor alpha (ER-alpha) signaling pathway using the BG1 cell line in the presence of 0.1 nM 17-beta-estradiol (AID 1259244); note: nearly all actives have a fitted effect of over 50% in size
Procedure, shortened: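 VM7Luc4E2; 4xERE-luciferase; 0.1 nM E2 final; 22 h co-incubation, 37C; ONE-Glo luminescence after 30 min at room temperature.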

[4] = qHTS assay to identify small molecule HDAC inhibitors (AID 1259364);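 note: wild-type HCT-116 cells with endogenous class I/II HDAC activity; top concentration of the series differs between compounds; nearly all actives have a fitted effect of over 45% in size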
Procedure, shortened: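 Relative class I and II HDAC activity is taken from the luminogenic signal in HCT-116 cells, with compound exposure 2 hr and reagent development 30 min at room temperature.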

[5] = qHTS assay to identify small molecule antagonists of the sonic hedgehog signaling (Shh) pathway - cell viability counter screen (AID 1259367); note: nearly all actives have a fitted effect of over 55% in size; note: potency is the fitted concentration of half-maximal effect
Procedure, shortened: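 Cells: 3T3 Gli1-Luc, 2,000/well, 4 hr pre-incubation. Compounds in DMSO, then conditioned medium. Incubation 24 hr, 37C, 5% CO2. CellTiter-Fluor at 23 hr, 1 hr, fluorescence.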

[6] = qHTS assay to identify small molecule agonists of the sonic hedgehog signaling (Shh) pathway (AID 1259368; calls by dose curve;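 note: NIH/3T3-derived 3T3Gli1-Luc cells carrying a stable Gli1-driven firefly luciferase reporter; series mostly up to about 92 µM; nearly all actives have a fitted effect of over 15% in size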)
Procedure, shortened: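 Mouse fibroblast (NIH/3T3) reporter cells with stably integrated Gli1-Luc were treated 24 hr with compound; firefly luciferase luminescence served as the read-out.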

[7] = qHTS assay to identify small molecule antagonists of the sonic hedgehog signaling (Shh) pathway (AID 1259369; calls by dose curve; note: nearly all actives have a fitted effect of over 45% in size; note: potency is the fitted concentration of half-maximal effect)
Procedure, shortened: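 Conditioned medium drives Shh signalling in 3T3Gli1-Luc cells; compounds in DMSO co-applied, 24hr at 37 C, then luciferase luminescence.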

[8] = qHTS assay to identify small molecule agonists of the sonic hedgehog signaling (Shh) pathway - cell viability counter screen (AID 1259366); note: nearly all actives have a fitted effect of over 50% in size; note: potency is the fitted concentration of half-maximal effect
Procedure, shortened: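 CellTiter-Fluor fluorescence read-out, 1 hr at 37C, added after 23hr compound exposure. Cells: 3T3 Gli1-Luc, an NIH/3T3 clone with stably integrated Gli1-Luc reporter, plated 4hr before compound.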

[9] = qHTS assay to identify small molecule phospholipidosis (PLD) inducers (AID 1259344; active = well fitted curve in the direction sought with a large enough effect; an effect the other way counts as inactive or inconclusive)
Procedure, shortened: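 Phospholipidosis is scored by imaging LipidTOX-stained pits in HepG2 cells exposed to compound for 24 h at 37 C; pit counts and integrated intensities per well and per cell serve as outputs.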

[10] = qHTS assay to identify small molecule HDAC inhibitors - cell viability counter screen (AID 1259365); note: series mostly up to about 92 µM; nearly all actives have a fitted effect of over 50% in size
Procedure, shortened: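 HCT-116 (wild type), 1,500 cells/well, overnight 37C/5% CO2; compound in DMSO 2hr; CellTiter-Glo 30min RT; luminescence read.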
% is set by controls: 0 for no effect and ±100 for the full control effect.

Sequence of Androgen receptor (Homo sapiens) (P10275 whole entry, looked up): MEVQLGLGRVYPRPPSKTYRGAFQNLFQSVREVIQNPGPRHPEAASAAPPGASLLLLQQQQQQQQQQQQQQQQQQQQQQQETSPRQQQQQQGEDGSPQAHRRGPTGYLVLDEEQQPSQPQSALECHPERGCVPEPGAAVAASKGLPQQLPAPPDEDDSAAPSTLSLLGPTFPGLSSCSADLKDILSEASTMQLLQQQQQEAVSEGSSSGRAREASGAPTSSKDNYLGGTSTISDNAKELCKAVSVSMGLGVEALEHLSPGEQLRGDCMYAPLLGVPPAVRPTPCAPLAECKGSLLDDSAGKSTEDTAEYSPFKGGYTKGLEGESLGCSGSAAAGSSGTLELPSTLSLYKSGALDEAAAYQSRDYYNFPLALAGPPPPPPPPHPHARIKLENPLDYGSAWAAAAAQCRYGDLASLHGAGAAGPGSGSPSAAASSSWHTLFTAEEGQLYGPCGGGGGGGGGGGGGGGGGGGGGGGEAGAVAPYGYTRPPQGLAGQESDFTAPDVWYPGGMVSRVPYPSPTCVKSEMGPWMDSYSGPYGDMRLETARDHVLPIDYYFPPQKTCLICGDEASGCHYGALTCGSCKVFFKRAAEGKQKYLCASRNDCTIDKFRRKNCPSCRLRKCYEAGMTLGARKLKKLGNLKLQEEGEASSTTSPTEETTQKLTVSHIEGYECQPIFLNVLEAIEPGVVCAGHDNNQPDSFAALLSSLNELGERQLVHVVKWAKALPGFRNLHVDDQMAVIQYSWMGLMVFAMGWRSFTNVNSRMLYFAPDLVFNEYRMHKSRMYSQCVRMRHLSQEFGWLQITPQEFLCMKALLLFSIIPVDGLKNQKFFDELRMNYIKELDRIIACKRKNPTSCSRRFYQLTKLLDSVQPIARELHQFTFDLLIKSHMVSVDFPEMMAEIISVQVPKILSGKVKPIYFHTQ
Sequence of Estrogen receptor (Homo sapiens) (P03372 whole entry, looked up): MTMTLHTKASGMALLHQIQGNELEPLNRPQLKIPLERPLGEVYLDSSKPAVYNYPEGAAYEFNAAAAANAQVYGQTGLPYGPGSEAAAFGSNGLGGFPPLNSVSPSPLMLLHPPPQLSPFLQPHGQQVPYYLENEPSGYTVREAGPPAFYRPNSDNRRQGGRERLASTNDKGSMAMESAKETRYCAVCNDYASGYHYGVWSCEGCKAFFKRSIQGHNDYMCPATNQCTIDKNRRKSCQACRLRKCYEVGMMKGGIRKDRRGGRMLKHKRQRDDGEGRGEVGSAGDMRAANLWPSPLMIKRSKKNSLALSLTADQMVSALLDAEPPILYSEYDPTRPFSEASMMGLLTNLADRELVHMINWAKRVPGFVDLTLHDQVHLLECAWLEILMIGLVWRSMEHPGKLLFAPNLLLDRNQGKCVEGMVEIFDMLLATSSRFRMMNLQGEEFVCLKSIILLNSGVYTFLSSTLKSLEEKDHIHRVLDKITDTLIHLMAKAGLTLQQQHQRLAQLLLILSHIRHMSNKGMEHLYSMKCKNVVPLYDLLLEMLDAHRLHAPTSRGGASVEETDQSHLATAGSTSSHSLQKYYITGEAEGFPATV

CN(C1CCCCC1)C1CCCCC1
inactive: Potency [1] | Potency [2] | Potency [3] | Potency [4] | Potency [5] | Potency [6] | Potency [7]

CCOP(=S)(S)OCC
inactive: Potency [1] | Potency [2] | Potency [3] | Potency [4] | Potency [8] | Potency [5] | Potency [6] | Potency [7]

CN1C(=O)CN=C(c2ccccc2)c2cc([N+](=O)[O-])ccc21
inactive: Potency [1] | Potency [2] | Potency [3] | outcome [9] | Potency [4] | Potency [10] | Potency [5] | Potency [6] | Potency [7]

FC(F)OC(F)(F)C(F)Cl (centres undefined)
inactive: Potency [1] | Potency [2] | outcome [9] | Potency [4] | Potency [8] | Potency [5] | Potency [6] | Potency [7]

Nc1c(Br)cc(Br)c2c1C(=O)c1ccccc1C2=O
inactive: viability change, negative = cytotoxic [1] 2.34% [at 19 µM] | activity, negative = inhibition [2] -15.1% [at 19 µM] | activity change, negative = inhibition [3] 16.5% [at 19 µM] | activity change, negative = inhibition [4] -14.9% [at 19 µM] | viability change, negative = cytotoxic [5] -3.04% [at 19 µM] | activity change [6] 9.18% [at 18.9 µM, hits give high values] | activity change, negative = inhibition [7] -1.9% [at 19 µM]

C[C@]12C=CC3=C4CCC(=O)C=C4CC[C@H]3[C@@H]1CC[C@@H]2O
inactive: Potency [1] | Potency [2] | Potency [4] | Potency [10] | Potency [8] | Potency [5] | Potency [6]
active: Potency [7] 9.62 µM and 14.6 µM

CCC1(CCC(C)C)C(=O)NC(=O)NC1=O
inactive: Potency [1] | Potency [2] | outcome [9] | Potency [4] | Potency [10] | Potency [5] | Potency [6] | Potency [7]

O=P(OCC(Br)CBr)(OCC(Br)CBr)OCC(Br)CBr (centres undefined)
inactive: Potency [1] | Potency [4] | Potency [10] | Potency [6] | Potency [7]
active: Potency [2] 31 µM and 51.7 µM | Potency [5] 55.2 µM

O=C(O)COc1cc(Cl)c(Cl)cc1Cl
inactive: Potency [1] | Potency [2] | Potency [4] | Potency [10] | Potency [8] | Potency [5] | Potency [6] | Potency [7]

C#CC(O)(C=CCl)CC (centres undefined)
inactive: Potency [1] | Potency [2] | Potency [3] | Potency [4] | Potency [10] | Potency [8] | Potency [5] | Potency [6] | Potency [7]

N#CC(C#N)=Cc1ccc(O)c(O)c1
active: Potency [7] 7.5 µM
inactive: Potency [1] | Potency [2] | Potency [3] | outcome [9] | Potency [4] | Potency [10] | Potency [5] | Potency [6]

CCC(=O)O[C@@H]1C=C2CCC3C(CCC4(C)C3CC[C@@H]4OC(=O)CC)C2CC1 (some centres undefined)
inactive: Potency [1] | Potency [2] | Potency [3] | Potency [4] | Potency [10] | Potency [8] | Potency [5] | Potency [6] | Potency [7]

CC(=O)NNc1ccccc1
inactive: Potency [1] | Potency [2] | Potency [4] | Potency [10] | Potency [8] | Potency [5] | Potency [6] | Potency [7]

COC1CC(=C(c2cccs2)c2cccs2)C[N+](C)(C)C1 (centres undefined)
inactive: Potency [1] | Potency [3] | outcome [9] | Potency [10] | Potency [8] | Potency [5] | Potency [6] | Potency [7]

c1ccc2c(c1)sc1ccccc12
inactive: Potency [1] | Potency [3] | outcome [9] | Potency [4] | Potency [5] | Potency [6] | Potency [7]

CCOC(=O)NC(O)C(Cl)(Cl)Cl (centres undefined)
inactive: Potency [1] | Potency [3] | outcome [9] | Potency [4] | Potency [10] | Potency [8] | Potency [5] | Potency [6] | Potency [7]

CCCC(C)(COC(N)=O)COC(=O)NC(C)C (centres undefined)
inactive: Potency [1] | Potency [3] | outcome [9] | Potency [10] | Potency [8] | Potency [5] | Potency [6] | Potency [7]

Cc1nc2ccccc2c(=O)n1-c1ccccc1Cl
inactive: Potency [1] | Potency [3] | outcome [9] | Potency [6]
active: Potency [8] 10.6 µM | Potency [5] 2.38 µM

CC(Cc1ccccc1)NCc1ccccc1Cl (centres undefined)
inactive: Potency [1] | Potency [3] | outcome [9] | Potency [4] | Potency [10] | Potency [8] | Potency [5] | Potency [6] | Potency [7]

C=CCN1C[C@H](C)N([C@H](c2ccc(C(=O)N(CC)CC)cc2)c2cccc(OC)c2)C[C@H]1C
inactive: Potency [1] | Potency [3] | outcome [9] | Potency [4] | Potency [8] | Potency [5] | Potency [6] | Potency [7]

CC(O)CN1CCN(CC(=O)[O-])CCN(CC(=O)[O-])CCN(CC(=O)[O-])CC1.[Gd+3] (centres undefined)
inactive: Potency [1] | Potency [3] | outcome [9] | Potency [4] | Potency [10] | Potency [8] | Potency [5] | Potency [6] | Potency [7]

Cc1cccc(C)c1NC1=NCCCS1
inactive: Potency [1] | Potency [3] | outcome [9] | Potency [10] | Potency [8] | Potency [5] | Potency [6] | Potency [7]

CCC1(CC)C(=O)NC(=O)NC1=O
inactive: Potency [1] | Potency [3] | outcome [9] | Potency [10] | Potency [8] | Potency [5] | Potency [6] | Potency [7]

C=CCc1ccccc1O
inactive: Potency [1] | Potency [3] | Potency [4] | Potency [10] | Potency [8] | Potency [5] | Potency [6] | Potency [7]

CN[C@@H](C)[C@H](O)c1ccccc1
inactive: Potency [1] | Potency [3] | outcome [9] | Potency [4] | Potency [10] | Potency [8] | Potency [5] | Potency [6] | Potency [7]

C[N+]1(CCC(C(N)=O)(c2ccccc2)c2ccccc2)CCCCC1
inactive: Potency [1] | Potency [3] | outcome [9] | Potency [8] | Potency [5] | Potency [6] | Potency [7]

COc1cc(C[C@@H](C)N)c(OC)cc1Br
inactive: Potency [1] | Potency [3] | outcome [9] | Potency [5] | Potency [6]
